Read-out in assay [1]: Matrix Metallopeptidase 9 (MMP9), MMP9 (gene 4318)
The experiment in a line: BSK_KF3CT_MMP9: BioMAP Diversity Plus: KF3CT Assay for Matrix Metallopeptidase 9 (MMP9) Biomarker Activity (AID 2283074). Conditions: primary human keratinocytes with fibroblasts; actives raise or lower the signal. Summed up:
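ELISA read-out of MMP-9 at 24 h post-dosing in a co-culture of human skin keratinocytes and foreskin fibroblasts. Gain or loss of signal was fitted in both directions against DMSO.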

Read-out in assay [2]: urokinase plasminogen activator (uPA), PLAU (gene 5328)
The experiment in a line: BSK_KF3CT_uPA: BioMAP Diversity Plus: KF3CT Assay for urokinase plasminogen activator (uPA) Biomarker Activity (AID 2283075). Conditions: primary human keratinocytes with fibroblasts; actives raise or lower the signal. Summed up:
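Skin co-culture (keratinocytes + foreskin fibroblasts), human primary; 24 h post-dose; uPA by ELISA; gain/loss fit vs DMSO baseline.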

Read-out in assay [3]: CD40, CD40 (gene 958)
The experiment in a line: BSK_LPS_CD40: BioMAP Diversity Plus: LPS Assay for CD40 Biomarker Activity (AID 2283076). The note with it: primary human HUVEC with PBMC; actives raise or lower the signal. In outline:
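HUVEC plus PBMC co-culture stimulated with LPS; CD40 quantified by ELISA 24 h after compound dosing. Fitting was bidirectional relative to DMSO. SRB staining of parallel cultures flagged overt cytotoxicity.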

Read-out in assay [4]: E-selectin (Homo sapiens) (UniProt P16581)
The experiment in a line: BSK_LPS_Eselectin: BioMAP Diversity Plus: LPS Assay for Eselectin Biomarker Activity (AID 2283077). Conditions: primary human HUVEC with PBMC; actives raise or lower the signal. Summed up:
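Human umbilical vein endothelial cells co-cultured with PBMC under LPS stimulation; cell-surface E-selectin measured by ELISA 24 h after dosing. Change in either direction versus DMSO, with SRB total-protein staining in parallel cultures for cytotoxicity.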

Read-out in assay [5]: Interleukin-8 (IL8), CXCL8 (gene 3576)
The experiment in a line: BSK_LPS_IL8: BioMAP Diversity Plus: LPS Assay for Interleukin-8 (IL8) Biomarker Activity (AID 2283078). The note with it: primary human HUVEC with PBMC; actives raise or lower the signal. In outline: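 Human umbilical vein endothelial cells co-cultured with PBMC, LPS-stimulated, exposed to compound for 24 h. IL-8 quantified by ELISA; fitted in both directions against DMSO, with SRB total-protein staining of parallel cultures for cytotoxicity.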

A short description of assay [6]: BSK_LPS_SRB: Viability Assessment in the BioMAP Diversity Plus: LPS Assay (AID 2283079).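 Also: total protein by sulforhodamine B absorbance as a cytotoxicity measure; measured one day after compound addition.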 The note with it: primary human HUVEC with PBMC. Summed up: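 Co-culture of human umbilical vein endothelial cells and PBMC, read 24 h after dosing. Total protein by 0.1% SRB staining after 10% TCA fixation, absorbance at 560 nm; bidirectional fit against DMSO.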
Read-out in assay [7]: Interleukin-1 alpha (IL1a), IL1A (gene 3552)
The experiment in a line: BSK_LPS_IL1a: BioMAP Diversity Plus: LPS Assay for Interleukin-1 alpha (IL1a) Biomarker Activity (AID 2283080). Conditions: primary human HUVEC with PBMC; actives raise or lower the signal. Summed up: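 Human umbilical vein endothelial cells co-cultured with PBMC and stimulated with LPS; IL-1a measured by ELISA 24 h after dosing. Bidirectional fitting against DMSO; cytotoxicity checked by SRB staining in parallel cultures.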

Read-out in assay [8]: Monocyte Chemoattractant Protein-1 (MCP1), CCL2 (gene 6347)
Briefly: BSK_LPS_MCP1: BioMAP Diversity Plus: LPS Assay for Monocyte Chemoattractant Protein-1 (MCP1) Biomarker Activity (AID 2283081).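 As to AC50: secreted MCP-1 protein quantified by ELISA in culture supernatant.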 Conditions: primary human HUVEC with PBMC; actives raise or lower the signal. Summed up:
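Human umbilical vein endothelial cells co-cultured with PBMC, LPS-stimulated; secreted MCP-1 measured by ELISA 24 h after compound addition. Bidirectional curve fitting against DMSO baseline; SRB total-protein staining in parallel cultures for cytotoxicity.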

Assay [9] in a line: BSK_LPS_PGE2: BioMAP Diversity Plus: LPS Assay for Prostaglandin E2 (PGE2) Biomarker Activity (AID 2283082). The note with it: primary human HUVEC with PBMC; actives raise or lower the signal. In outline: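 PGE2 release measured by ELISA in an LPS-activated co-culture of human umbilical vein endothelial cells and peripheral blood mononuclear cells, read at 24 h post-dosing. DMSO served as baseline for bidirectional curve fitting.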

Read-out in assay [10]: Macrophage colony-stimulating factor (MCSF), CSF1 (gene 1435)
Briefly: BSK_LPS_MCSF: BioMAP Diversity Plus: LPS Assay for Macrophage colony-stimulating factor (MCSF) Biomarker Activity (AID 2283083). The note with it: primary human HUVEC with PBMC; actives raise or lower the signal. Summed up: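 HUVEC–PBMC co-culture, M-CSF measured by ELISA 24 h after chemical dosing. Fitted in both directions relative to DMSO as negative control; overt cytotoxicity assessed by SRB total-protein staining in parallel cultures.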

Read-out in assay [11]: Tissue Factor, F3 (gene 2152)
Briefly: BSK_LPS_TissueFactor: BioMAP Diversity Plus: LPS Assay for Tissue Factor Biomarker Activity (AID 2283084). The note with it: primary human HUVEC with PBMC; actives raise or lower the signal. Summed up: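 Human umbilical vein endothelial cells co-cultured with PBMC were dosed with compound. Cell-surface CD142 was measured by ELISA 24 h later. Activity was fitted bidirectionally against DMSO, with SRB total-protein staining in parallel cultures for cytotoxicity.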

Read-out in assay [12]: Tumor necrosis factor (Homo sapiens) (UniProt P01375)
Briefly: BSK_LPS_TNFa: BioMAP Diversity Plus: LPS Assay for Tumour Necrosis Factor alpha (TNFa) Biomarker Activity (AID 2283085).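 As to AC50: TNFa protein level quantified by ELISA in the co-culture.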 The note with it: primary human HUVEC with PBMC; actives raise or lower the signal. In outline: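 TNFa was quantified by ELISA in LPS-activated co-cultures of human endothelial cells and PBMC, 24 h post-dosing. Both increases and decreases versus DMSO were fitted.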

Read-out in assay [13]: Vascular cell adhesion molecule 1 (VCAM1), VCAM1 (gene 7412)
The experiment in a line: BSK_LPS_VCAM1: BioMAP Diversity Plus: LPS Assay for Vascular cell adhesion molecule 1 (VCAM1) Biomarker Activity (AID 2283086). The note with it: primary human HUVEC with PBMC; actives raise or lower the signal. Summed up: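 VCAM-1 quantified by ELISA in an LPS-activated co-culture of human endothelial cells and peripheral blood mononuclear cells, read 24 h post-treatment. Fitted in both directions versus DMSO; parallel SRB staining flags overt cytotoxicity.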

Read-out in assay [14]: CD38, CD38 (gene 952)
Briefly: BSK_SAg_CD38: BioMAP Diversity Plus: SAg Assay for CD38 Biomarker Activity (AID 2283087). The note with it: primary human HUVEC with PBMC; actives raise or lower the signal. In outline:
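CD38 quantified by ELISA (fluorescence) in a superantigen-activated endothelial cell–PBMC co-culture at 24 h post-dose. Activity fitted in both directions relative to DMSO; parallel SRB and Alamar Blue cytotoxicity read-outs.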

Read-out in assay [15]: CD40, CD40 (gene 958)
Briefly: BSK_SAg_CD40: BioMAP Diversity Plus: SAg Assay for CD40 Biomarker Activity (AID 2283088). Conditions: primary human HUVEC with PBMC; actives raise or lower the signal. In outline:
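HUVEC plus PBMC co-culture, superantigen-activated, with CD40 read by ELISA 24 h after dosing. Curves fitted in both directions against DMSO. Overt cytotoxicity checked by parallel SRB total-protein staining.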

Read-out in assay [16]: CD69, CD69 (gene 969)
The experiment in a line: BSK_SAg_CD69: BioMAP Diversity Plus: SAg Assay for CD69 Biomarker Activity (AID 2283089).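 As to AC50: cell surface CD69 protein quantified by ELISA with fluorescence detection.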 Conditions: primary human HUVEC with PBMC; actives raise or lower the signal. Summed up:
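Values derive from bidirectional fitting relative to DMSO vehicle. Cells: umbilical vein endothelium plus peripheral blood mononuclear cells, treated 24 h before fluorescent ELISA for CD69.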

Read-out in assay [17]: Monocyte Chemoattractant Protein-1 (MCP1), CCL2 (gene 6347)
Briefly: BSK_SAg_MCP1: BioMAP Diversity Plus: SAg Assay for Monocyte Chemoattractant Protein-1 (MCP1) Biomarker Activity (AID 2283090). The note with it: primary human HUVEC with PBMC; actives raise or lower the signal. Summed up:
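Values derive from bidirectional fitting of ELISA-measured MCP1 against DMSO controls. Readings were taken 24 h after dosing human vascular endothelial cells co-cultured with peripheral blood mononuclear cells under superantigen stimulation.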

Read-out in assay [18]: E-selectin (Homo sapiens) (UniProt P16581)
Briefly: BSK_SAg_Eselectin: BioMAP Diversity Plus: SAg Assay for Eselectin Biomarker Activity (AID 2283091). The note with it: primary human HUVEC with PBMC; actives raise or lower the signal. Summed up:
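Human umbilical vein endothelial cells co-cultured with peripheral blood mononuclear cells, SAg system. E-selectin is measured by ELISA 24 h after dosing and fitted bidirectionally against DMSO. Cytotoxicity is checked by SRB staining of parallel cultures.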

Read-out in assay [19]: Monokine induced gamma interferon (MIG), CXCL9 (gene 4283)
Briefly: BSK_SAg_MIG: BioMAP Diversity Plus: SAg Assay for Monokine induced gamma interferon (MIG) Biomarker Activity (AID 2283092). The note with it: primary human HUVEC with PBMC; actives raise or lower the signal. In outline:
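Values reflect bidirectional fitting of ELISA-measured MIG against DMSO vehicle, taken 24 h after dosing of a co-culture of human umbilical vein endothelial cells and peripheral blood mononuclear cells.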

Assay [20] can be described thus: BSK_SAg_PBMCCytotoxicity: PBMC Cytotoxicity Assessment in the BioMAP Diversity Plus: SAg Assay (AID 2283093).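 Also: fitted both ways against DMSO so a hit may be loss or gain of signal.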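 As to AC50: PBMC superantigen activated with SEB plus TSST-1 one hour after compound addition.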 Conditions: primary human HUVEC with PBMC. In outline:
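PBMC viability by Alamar Blue reduction, fluorescence read at 546/580 nm after 6 h dye exposure. Cells were dosed 1 h before SEB plus TSST-1 activation (20 ng/mL final each), then held 90 h; endothelial/PBMC human co-culture.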

“And” between values parts separate entries of the source, which are not always exact repeats. Equal values may be shown once. Some structures have more than one record in an assay (separate samples or runs), and their calls can disagree. The source made the active and inactive calls. The calls were made as follows: active = hit-call score of the fitted dose curve at least 0.9, where 1 is the maximum; inactive = score below 0.9.

Chain of E-selectin (Homo sapiens) (P16581 whole entry, looked up): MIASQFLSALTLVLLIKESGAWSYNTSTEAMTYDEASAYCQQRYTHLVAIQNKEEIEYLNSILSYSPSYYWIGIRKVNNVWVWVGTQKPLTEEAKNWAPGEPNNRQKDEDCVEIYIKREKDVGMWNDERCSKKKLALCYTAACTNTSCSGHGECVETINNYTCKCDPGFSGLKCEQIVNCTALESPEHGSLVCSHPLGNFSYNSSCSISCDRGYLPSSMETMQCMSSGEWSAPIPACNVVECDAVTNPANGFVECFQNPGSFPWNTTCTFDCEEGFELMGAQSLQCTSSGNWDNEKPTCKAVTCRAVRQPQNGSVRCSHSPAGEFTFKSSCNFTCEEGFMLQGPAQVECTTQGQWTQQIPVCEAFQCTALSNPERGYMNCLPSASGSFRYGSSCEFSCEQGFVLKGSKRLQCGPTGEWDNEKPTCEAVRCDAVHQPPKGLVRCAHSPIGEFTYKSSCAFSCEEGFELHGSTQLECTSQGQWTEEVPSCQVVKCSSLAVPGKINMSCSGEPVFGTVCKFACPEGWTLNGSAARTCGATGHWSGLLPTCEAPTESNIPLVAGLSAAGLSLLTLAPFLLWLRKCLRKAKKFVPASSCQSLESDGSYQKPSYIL
Chain of Tumor necrosis factor (Homo sapiens) (P01375 whole entry, looked up): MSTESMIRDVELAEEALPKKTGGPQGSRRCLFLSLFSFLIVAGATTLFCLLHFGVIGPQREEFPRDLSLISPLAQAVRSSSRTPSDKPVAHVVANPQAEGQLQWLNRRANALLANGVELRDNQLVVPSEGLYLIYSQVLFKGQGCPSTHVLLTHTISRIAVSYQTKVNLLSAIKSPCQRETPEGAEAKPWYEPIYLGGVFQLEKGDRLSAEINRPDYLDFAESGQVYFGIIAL

Consider `Cn1sc(Cl)cc1=O`, for which the outcome in [1], in [2], in assay [5], in [6], in [9] and in assay [11] was inactive. For the same compound, the outcome in assay [19] was inactive. Further, the concentration at half-maximal activity (AC50) (usually the concentration giving half of the maximal activity seen) is 26 µM (active) in assay [3]; 35.4 µM (active) in assay [4]; 29.3 µM (active) in assay [7]; 35.2 µM (active) in assay [8]; 29.5 µM (active) in [10]; 31.2 µM (active) in [12]. The AC50 is 29.3 µM (active) in assay [13]; 31.3 µM (active) in assay [14]; 26.4 µM (active) in assay [15]; 26.4 µM (active) in assay [16]; 30.7 µM (active) in assay [17]; 20 µM (active) in assay [18]. For the same compound, the AC50 in assay [20] is 16.9 µM (active).
Consider `ClCC(Cl)CCl`, for which the outcome in [1], in assay [2], in assay [3], in [4], in assay [5] and in [6] was inactive. Also, the result in [7], in [8], in assay [9], in assay [10], in [11] and in [12] was inactive. Also, the outcome in assay [14], in assay [15], in assay [16], in assay [17], in assay [18] and in assay [19] was inactive. Besides, the result in assay [20] was inactive.
As for `COc1cc(-c2ccc(N)c(OC)c2)ccc1N`, the outcome in [1], in assay [2], in assay [3], in assay [4], in [5] and in assay [6] was inactive. Also, the result in assay [7], in assay [8], in assay [10], in assay [11], in [12] and in assay [13] was inactive. Moreover, the outcome in assay [14], in [15], in assay [16], in assay [17], in [19] and in [20] was inactive. Also, the AC50 in [9] is 3.63 µM (active) and 9 µM (active); in [10], 19.2 µM (active); in assay [11], 19.2 µM (active); in assay [13], 23.9 µM (active); in [18], 11.8 µM (active).

Values taken from PubChem BioAssay (EPA / NIEHS).
